DT40 TDP1 no CPT = qHTS for Inhibitors of human tyrosyl-DNA phosphodiesterase 1 (TDP1): qHTS in cells in absence of CPT; DT40 Tdp1-/- hTDP1 cells, no CPT, ATP luminescence, 48 h; Potency, µM (top dose mostly 46.2 µM), inactives show at the highest dose activity change, negative = growth inhibition, hits mostly inhibitors; 420,000 tested, 15% active; note: potency is the fitted concentration of half-maximal effect; nearly all actives have a fitted effect of over 55% in size
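DT40 Tdp1-/-;hTDP1 cells, no CPT (DMSO vehicle only), 400 cells/well; compounds pin-transferred; ≥48 hr, 37 °C; CellTiter-Glo 30 min RT dark, luminescence read.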
DT40 TDP1 CPT = qHTS for Inhibitors of human tyrosyl-DNA phosphodiesterase 1 (TDP1): qHTS in cells in presence of CPT; chicken DT40 Tdp1-/-;hTDP1 cells + 20 nM CPT, ATP luminescence, 48 h; Potency, µM (top dose mostly 46.2 µM), inactives show top-dose activity change, negative = growth inhibition, most hits filed as inhibitors; 420,000 tested, 12% active; AID 686979, 2013; note: potency is the fitted concentration of half-maximal effect; nearly all actives have a fitted effect of over 55% in size
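Chicken DT40 Tdp1-/- cells stably complemented with human TDP1 were seeded at 400 cells/well in medium containing 20 nM camptothecin, exposed to pin-transferred compounds, and grown at 37 °C for at least 48 hr. Viability was read as ATP luminescence.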
IL-1B inflam inh = qHTS for Inhibitors of Inflammasome Signaling: IL-1-beta AlphaLISA Primary Screen. THP-1 LPS/ATP IL-1B secretion, AlphaLISA, 16 h; hits give low values. activity change, % at 57.5 µM. 360,000 tested, 4.7% active. AID 743279, 2014; in the data active = activity change below about -50%; inconclusive = mostly about -30% to -49%
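Secreted IL-1B measured by AlphaLISA bead assay after 16 h compound exposure of THP-1 cells; compounds (final up to 57.5 uM) added 1 h before LPS (250 ng/mL) and ATP (1.25 mM) stimulation; lower signal means less secretion.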
12-LOX inh = Primary qHTS assay for inhibitors of human arachidonate 12S-lipoxygenase (ALOX12): Round 2. Polyunsaturated fatty acid lipoxygenase ALOX12 (Homo sapiens), P18054. purified 12hLO, xylenol orange hydroperoxide absorbance. Potency, µM (top dose mostly 108 µM), for inactives: at the highest dose activity change, negative = inhibition, actives largely listed as inhibitors. 580,000 tested, 1.1% active. AID 1671190, 2021; note: potency is the fitted concentration of half-maximal effect
Target sequence (P18054 whole entry, looked up): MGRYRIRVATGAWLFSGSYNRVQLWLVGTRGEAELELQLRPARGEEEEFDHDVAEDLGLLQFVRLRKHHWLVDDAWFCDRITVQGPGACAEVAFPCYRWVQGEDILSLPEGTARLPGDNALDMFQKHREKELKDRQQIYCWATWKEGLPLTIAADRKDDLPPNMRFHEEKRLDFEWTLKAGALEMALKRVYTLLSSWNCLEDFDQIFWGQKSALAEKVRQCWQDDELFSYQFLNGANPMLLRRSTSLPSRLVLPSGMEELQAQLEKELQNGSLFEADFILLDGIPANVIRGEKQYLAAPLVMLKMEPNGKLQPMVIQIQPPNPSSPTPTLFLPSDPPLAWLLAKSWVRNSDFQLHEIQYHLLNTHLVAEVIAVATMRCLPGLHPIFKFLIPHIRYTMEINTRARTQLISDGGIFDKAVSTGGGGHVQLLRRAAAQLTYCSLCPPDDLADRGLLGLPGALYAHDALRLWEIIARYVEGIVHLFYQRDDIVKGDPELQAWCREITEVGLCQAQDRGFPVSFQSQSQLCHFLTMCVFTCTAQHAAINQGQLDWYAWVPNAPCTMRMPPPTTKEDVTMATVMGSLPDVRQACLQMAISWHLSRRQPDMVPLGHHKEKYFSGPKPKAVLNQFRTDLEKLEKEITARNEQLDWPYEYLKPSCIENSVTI
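Purified human 12hLO (150 nM final) in 25 mM Hepes, 0.01% Triton X-100, pH 7.0 was preincubated 15 min at room temperature with compound. Then 40 uM arachidonic acid was added, 30 min. Hydroperoxide was read by Fe-XO absorbance ratio 573/405 nm.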
HT1080NT lethal = qHTS for induction of synthetic lethality in tumor cells producing 2HG: qHTS for the HT-1080-NT fibrosarcoma cell line; HT-1080-NT fibrosarcoma viability, CellTiter-Glo ATP luminescence, 48 h; Potency, µM (doses to about 46.1 µM), without a hit: at the highest dose activity, negative = less viability, hits mostly cytotoxic; 360,000 tested, 1.6% active; AID 686970, 2013;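 note: NT is the 2HG producing partner of a matched IDH1 knockdown line; potency is the fitted concentration of half-maximal effect; 0% = DMSO-treated cells and -100% = media-only wells without cells; nearly all actives have a fitted effect of over 55% in size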
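HT-1080-NT; 750 cells/well; 5% FBS RPMI; 48 h compound, 37 degrees C; CellTiter-Glo luminescence; curve fitting and curve-class assignment.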
HT1080 IDH1KD tx = qHTS for induction of synthetic lethality in tumor cells producing 2HG: qHTS for the HT-1080-IDH1KD cell line | HT-1080 IDH1 knockdown viability, ATP luminescence, 48 h | Potency, µM (highest dose often 46.1 µM), for inactives: at the highest dose activity, negative = toxicity, most hits filed as cytotoxic | 360,000 tested, 2% active;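 note: potency is the fitted concentration of half-maximal effect; 0% = DMSO wells and -100% = cell-free medium wells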
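% activity derives from luminescence (CellTiter-Glo), normalised to DMSO and no-cell wells. HT-1080-IDH1KD cells, 750/well, had 48 h compound exposure at 37 °C.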
Numbers without * were called inactive; [ ] = dose if it differs, or a comment. The sample as a whole holds a higher share of hits than the screen did. Unless noted, calls come from the whole dose curve; as a rule, active = well fitted curve in the direction sought with a large enough effect; inconclusive = small, poorly fitted or top-dose-only effect, or another doubt; inactive = no such curve, though single readings can be large; an effect the other way counts as inactive or inconclusive. Unless noted, % is set by controls: 0 for no effect and ±100 for the full control effect.

For CCc1ccc(CNC(=O)C(CC)n2nc(C)c3c(C)n(-c4ccccc4)nc3c2=O)cc1 (configuration not stated) the results were DT40 TDP1 no CPT 16µM*, DT40 TDP1 CPT 23µM* and 12-LOX inh 3%.
`COc1cc2c(cc1OC)C(SC)=NC1(CCCC1)C2` gave DT40 TDP1 no CPT 15µM*, DT40 TDP1 CPT 16µM*, IL-1B inflam inh inconclusive, 12-LOX inh -3%, HT1080NT lethal -24% and HT1080 IDH1KD tx -7%.
`CC[N+]1(C)CCC(O)(/C=C/c2ccccc2)C(C(=O)/C=C/c2ccccc2)C1` (configuration not stated) gave DT40 TDP1 no CPT 0.13µM*, DT40 TDP1 CPT 0.033µM*, IL-1B inflam inh -102*, 12-LOX inh -20%, HT1080NT lethal -17% and HT1080 IDH1KD tx 7.3µM*.
`COc1ccc(-c2cc(NC=O)c3ncc(-c4ccc(C(C)=O)cc4)n3c2)cc1OC` gave DT40 TDP1 no CPT 18µM*, DT40 TDP1 CPT 16µM*, IL-1B inflam inh -70*, 12-LOX inh 5%, HT1080NT lethal 16µM* and HT1080 IDH1KD tx 13µM*.
Screening Cc1oc(-c2cccs2)nc1CC(=O)NC(C)C12CC3CC(CC(C3)C1)C2 (configuration not stated) returned 12-LOX inh -4%.
O=C(Nc1ccc(N2CCCCCC2)cc1)c1cccc(S(=O)(=O)N2CCOCC2)c1 was read as DT40 TDP1 no CPT 4.1µM*, DT40 TDP1 CPT 7.3µM*, IL-1B inflam inh -3, 12-LOX inh inconclusive, HT1080NT lethal -14% and HT1080 IDH1KD tx inconclusive.
`O=C(CCc1nc2ccccc2c(=O)[nH]1)NCCN1C(=O)S/C(=C\c2ccc(Cl)cc2Cl)C1=O` gave DT40 TDP1 no CPT 4.6µM*, DT40 TDP1 CPT 8.2µM*, IL-1B inflam inh 17, 12-LOX inh inconclusive, HT1080NT lethal -29% and HT1080 IDH1KD tx inconclusive.
For O=C(CSc1nc2nc[nH]c2c(=O)[nH]1)NCc1ccccc1 the results were 12-LOX inh 0.56µM*.
Screening Cc1cc(NC(=O)CSc2nccn2-c2cccc(Cl)c2)no1 returned DT40 TDP1 no CPT -29%, DT40 TDP1 CPT -7%, IL-1B inflam inh 6, 12-LOX inh 19%, HT1080NT lethal 0% and HT1080 IDH1KD tx 11%.
`CCOc1cc(C=O)ccc1OCc1ccccc1` gave 12-LOX inh -37%.
Screening CCOC(=O)C1CCN(c2c(C(=O)c3ccccc3)cnc3ccc(CC)cc23)CC1 returned DT40 TDP1 no CPT 18µM*, DT40 TDP1 CPT inconclusive, IL-1B inflam inh 3, 12-LOX inh inconclusive, HT1080NT lethal 0% and HT1080 IDH1KD tx 8%.
For Cc1cc(Oc2cccc(Cl)c2C#N)ccc1Cl the results were 12-LOX inh -16%.
Screening CCOc1ccc(C(=O)Nc2cccc(-c3nc4ccccc4o3)c2C)cc1[N+](=O)[O-] returned 12-LOX inh -21%.
For CN1c2cc(C(=O)NCc3cccc(F)c3)ccc2C(=O)N2CCCCC21 (configuration not stated) the results were 12-LOX inh 28%.
For O=C(Nc1ccc(F)cc1)N1CC2CC(C1)[C@H]1CCCC(=O)N1C2 (some centres not stated) the results were 12-LOX inh 57%.
Screening CCCCOC(=O)/C=C/c1ccc(OC(=O)OC)c(OC(=O)OC)c1 returned DT40 TDP1 no CPT 9.2µM*, DT40 TDP1 CPT 7.3µM*, IL-1B inflam inh 12, 12-LOX inh inconclusive, HT1080NT lethal -27% and HT1080 IDH1KD tx inconclusive.
CC1CN(S(=O)(=O)c2cccc(C(=O)Nc3ccccc3N3CCCC3)c2)CC(C)O1 (configuration not stated) was read as DT40 TDP1 no CPT 12µM*, DT40 TDP1 CPT inconclusive, IL-1B inflam inh -2, 12-LOX inh 2%, HT1080NT lethal -12% and HT1080 IDH1KD tx -10%.
CN(C)c1ccc(NC(=O)c2sc(SCC(=O)Nc3nccs3)nc2N)cc1 was read as DT40 TDP1 no CPT 16µM*, DT40 TDP1 CPT inconclusive, IL-1B inflam inh -22, 12-LOX inh -4%, HT1080NT lethal -3% and HT1080 IDH1KD tx -2%.
`Cc1cccn2c(=O)c(C(=O)NCCc3ccccc3)c(O)nc12` gave DT40 TDP1 no CPT inconclusive, DT40 TDP1 CPT 16µM* and 12-LOX inh -17%.
`COc1ccc(C(=O)CSc2nnc(Nc3ccccc3F)s2)c(OC)c1` gave 12-LOX inh 10%.
Screening CN1/C(=C\C(=S)NC(=O)c2cccc(Br)c2)C(C)(C)c2ccccc21 returned DT40 TDP1 no CPT 5.2µM*, DT40 TDP1 CPT 9.2µM*, IL-1B inflam inh -27, 12-LOX inh inconclusive, HT1080NT lethal -3% and HT1080 IDH1KD tx inconclusive.
O=C(CSc1c(Cl)cccc1Cl)NC1CCCc2ccccc21 (configuration not stated) was read as DT40 TDP1 no CPT inconclusive, DT40 TDP1 CPT inconclusive, IL-1B inflam inh 20, 12-LOX inh inconclusive, HT1080NT lethal -22% and HT1080 IDH1KD tx -2%.
Screening NC(N)=N/N=C/c1ccc(OCc2ccccc2)c(OCc2ccccc2)c1 returned DT40 TDP1 no CPT 18µM*, DT40 TDP1 CPT inconclusive, IL-1B inflam inh -96*, 12-LOX inh inconclusive, HT1080NT lethal 23µM* and HT1080 IDH1KD tx 18µM*.
CNC(=O)/C=C/c1ccccc1F was read as 12-LOX inh 4%.
Screening COC(=O)c1ccc(CSc2nc3ccccc3c(=O)n2CC(C)C)o1 returned DT40 TDP1 no CPT inconclusive, DT40 TDP1 CPT inconclusive, IL-1B inflam inh 6, 12-LOX inh 0%, HT1080NT lethal -12% and HT1080 IDH1KD tx -13%.
Screening CC(C)Cc1cc(CN2CCC(CO)(CN3CCCC3)CC2)[nH]n1 returned 12-LOX inh 44%.
`Cc1c(F)cccc1NC(=O)Nc1cccc(-c2ccc(N3CCOCC3)nn2)c1` gave 12-LOX inh -21%.
C/C(Cl)=C\C[N+](C)(C)CC(=O)OCCc1ccccc1 was read as DT40 TDP1 no CPT -15%, DT40 TDP1 CPT 0%, IL-1B inflam inh -11, 12-LOX inh inconclusive, HT1080NT lethal 1% and HT1080 IDH1KD tx 8%.

Compound activity (PubChem BioAssay)
